KB-3-1 tox – qHTS assay for MDR1-selective chemotherapeutics: Primary screen using the parental adenocarcinoma cell KB-3-1 | Potency, µM (doses to about 46.1 µM), hits mostly cytotoxic | 1.4% of 400,000 active | KB-3-1 viability, CellTiter-Glo ATP luminescence, 72 h | AID 1347075, 2019; further: on the % scale 0 is the no-effect control and ±100 the full control effect; nearly all actives have a fitted effect of over 60% in size
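KB-3-1 parental drug-naive adenocarcinoma cells in DMEM/10% FBS, incubated 72 h at 37 C with pin-transferred compounds across a concentration series. Viability by CellTiter-Glo luminescence; concentration-response curves fitted after normalization.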
SW480 rerep – A quantitative high throughput screen for small molecules that induce DNA re-replication in SW480 colon adenocarcinoma cells. SW480 DNA re-replication, Hoechst DNA content imaging, 48 h. Potency, µM (titrated, usually from 46.1 µM), for inactives: at the highest dose re-replication activation, actives largely listed as activators. 1.8% of 340,000 active. AID 624297, 2012; further: % of control where 0% means no effect; nearly all actives have a fitted effect of over 55% in size
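Image-based read-out: total Hoechst fluorescence of nuclei (405 nm excitation, 500-530 nm emission), with hits raising the fraction of high-intensity nuclei. SW480 colon cells incubated 48 hr with compounds at 37 C.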
MCF10A rerep – A quantitative high throughput screen for small molecules that induce DNA re-replication in MCF 10a normal breast cells. Potency, µM (highest dose often 46.1 µM), inactives show at the top dose activity, positive = re-replication, hits mostly activators. 2.9% of 350,000 active. MCF 10A DNA re-replication, Hoechst nuclear intensity, 48 h. AID 624296, 2012; further: % of control where 0% means no effect; nearly all actives have a fitted effect of over 50% in size
ELG1 DNA repair – qHTS screen for small molecules that inhibit ELG1-dependent DNA repair in human embryonic kidney (HEK293T) cells expressing luciferase-tagged ELG1 | HEK293T ELG1-luciferase reporter, luminescence, 16 h; DNA damage induced by 5-fluorouridine | Potency, µM (titrated, usually from 46.1 µM), inactives show top-dose activity change, negative = inhibition, usual class: inhibitors | 2.3% of 330,000 active | AID 504467, 2011; further: on the % scale 0 is the no-effect control and ±100 the full control effect; nearly all actives have a fitted effect of over 55% in size
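Cells (2,000 per well) received 5-fluorouridine plus test compound or DMSO and were incubated 16 hr at 37 °C, 5% CO2. Luciferase activity was read by luminescence 30 min after ONE-Glo addition; signal suppression marked inhibition of damage-induced ELG1 function.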
KB-V1 cytotox – qHTS assay for MDR1-selective chemotherapeutics: Primary screen using the drug-selected MDR subline cells KB-V1 | KB-V1 MDR cells viability, CellTiter-Glo, 72 h | Potency, µM (doses to about 46.1 µM), most hits filed as cytotoxic | 3.4% of 400,000 active | AID 1347076, 2019; further: on the % scale 0 is the no-effect control and ±100 the full control effect; nearly all actives have a fitted effect of over 60% in size
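Luminescent ATP read-out (CellTiter-Glo, 10 min) measures survival of drug-selected KB-V1 MDR cells after 72 h, 37 degrees C compound exposure. Medium: phenol-red-free DMEM, 10% FBS. Values from fitted concentration-response curves.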
An asterisk follows results filed as active; i = inactive; ? = inconclusive; . = no result shown; [ ] = remark or other dose. Hits are enriched below; roughly 8.1% of the tested compounds scored in any of these assays. The call rests on the fitted dose curve; in most records, active means well fitted curve in the direction sought with a large enough effect; inconclusive means small, poorly fitted or top-dose-only effect, or another doubt; inactive means no such curve, though single readings can be large; an effect the other way counts as inactive or inconclusive. Potency means the concentration at half of the fitted maximal effect.

SMILES	KB-3-1 tox	SW480 rerep	MCF10A rerep	ELG1 DNA repair	KB-V1 cytotox
Clc1ccc(-c2ccc(/C=N/Nc3cc(N4CCOCC4)nc(N4CCOCC4)n3)o2)cc1	?	13µM*	?	5.8µM*	?
COc1cc(/C(C)=N/N2CCN(c3ccccc3OC)CC2)ccc1O	i	-32.7%	3.66µM*	0.4%	i
N#Cc1c(-c2ccccc2Cl)c2c([nH]c1=O)-c1ccccc1OC2	i	18.4µM*	4.11µM*	-7.3%	i
CCN(CC)C(=O)c1cccc(-c2csc(C(O)c3ccc(F)c(OC)c3)n2)c1 (stereo not given)	i	.	.	.	?
CCCCCCSc1ccc([C@H]2N[C@@](Cc3ccccc3)(C(=O)OC)[C@H]3C(=O)N(C)C(=O)[C@@H]23)cc1	?	-8.6%[9.22 µM]	5.2%	4.3%	16.4µM*
CCNC(=O)[C@@H]1CCCN1C(=O)[C@H](CCCN=C(N)N)NC(=O)[C@H](CC(C)C)NC(=O)[C@@H](Cc1c[nH]c2ccccc12)NC(=O)[C@H](Cc1ccc(O)cc1)NC(=O)[C@H](CO)NC(=O)[C@H](Cc1c[nH]c2ccccc12)NC(=O)[C@H](Cc1cnc[nH]1)NC(=O)[C@@H]1CCC(=O)N1	.	?	29.9µM*	.	.
CCN(CC(=O)NCc1cccs1)C(=O)CCCOc1ccccc1	i	-12.9%	0.3%	18.8%	i
CCOC(=O)C1(Cc2cccc(Cl)c2)CCCN(C(=O)c2cnn(CC)c2)C1 (stereo not given)	i	6.3%	0.1%	?	?
C(=C\c1ccnc2ccccc12)/c1ccc2c(c1)OCO2	i	.	.	.	i
Cc1nn(-c2cccc(C(F)(F)F)c2)c(Cl)c1/C=N/Nc1cccc(C(=O)O)c1	i	1.4%	1.5%	?	i
Cc1cc(C(=O)Nc2sc3c(c2C#N)CCC3)no1	?	?	8.2µM*	?	16.4µM*
COc1ccc(-c2csc(N(Cc3ccccc3)C(=O)COc3ccc(Cl)cc3)n2)cc1	i	-3.1%	15.5%	?	i
COCCn1c(SCc2cnc(-c3ccccc3)s2)nnc1-c1ccncc1	i	-3.9%	17.5%[9.22 µM]	?	i
CCCc1cc(=O)oc2cc(OCC(=O)NCC(O)c3ccccc3)ccc12 (stereo not given)	i	2.1%	0.3%	9.2%	i
CCCc1cc(-c2n[nH]c(=S)n2-c2cccc(C)c2)cs1	i	-2.8%	10.4%[9.22 µM]	4.5%	?
COC(=O)c1nn(-c2c(C)n(C)n(-c3ccccc3)c2=O)cc1O	i	5.0%	4.11µM*	-1.4%	i
CCOc1ccc(C(=O)CCC(=O)Nc2cccc(S(=O)(=O)N3CCCCC3)c2)cc1	.	-5.0%	?	-21.2%	.
COCCNC(=O)C1(C)CCCN(C(=O)c2cc(F)cc(F)c2)C1 (stereo not given)	i	.	.	.	i
CCC1(C)Cc2c(sc3nnn(Cc4ccccc4Cl)c(=O)c23)CO1 (stereo not given)	i	17.1%	16.4µM*	?	20.6µM*
O=C(O)c1ccc(N/N=C/c2cc3ccccc3nc2Cl)cc1	i	?	8.2µM*	?	i
CC(C)[n+]1ccn(C2=C([O-])c3ccccc3C(=O)/C2=N\S(=O)(=O)c2ccccc2)c1	?	?	4.8%	23.1µM*	i
O=C1N/C(=N\N=C\c2cccnc2)SC1Cc1ccc(SC(F)F)cc1 (stereo not given)	?	24.6%	?	19.6%	4.11µM*
COc1ccccc1Cc1c(-c2ccc(C)cc2)nc2cc(C)c(Br)c(C)n12	i	.	.	.	?
COc1cccc(-c2ccc(NC(=O)C3CCCN(Cc4ccc(CO)o4)C3)cc2)c1 (stereo not given)	i	-4.0%	17.5%	0.5%	?
COc1cc(NC(=O)CC(C)n2nc(C)cc2C)cc(OC)c1 (stereo not given)	i	.	.	.	i
SMILES	KB-3-1 tox	SW480 rerep	MCF10A rerep	ELG1 DNA repair	KB-V1 cytotox
Cc1cc(Cl)ccc1NC(=S)NCCC(c1ccccc1)c1ccccc1	?	0.4%[9.22 µM]	12.6µM*	?	?
COc1ccccc1CC(=O)N1CCN(S(=O)(=O)c2cccs2)CC1	i	-30.9%	?	-7.4%	?
CC1C(c2ccccc2)N(C)C(c2ccccc2)C(C)C1(O)C#Cc1ccccc1 (stereo not given)	?	4.2%	23.1µM*	3.1%	?
CC(=O)Nc1cccc(NC(=O)CSc2nc(C)c(C)c(C)c2C#N)c1	i	23.6%	6.1%	21.1%	?
Cc1nc(N2CCOCC2)c2oc3ccccc3c2n1	i	6.4%	?	-23.4%	14.6µM*
C[C@@H]1CN([C@H](C)CO)C(=O)CCCn2cc(nn2)CO[C@H]1CN(C)S(=O)(=O)c1cccc(C#N)c1	i	.	.	.	i
O=C(Oc1cccc2cccnc12)c1ccc2c(c1)OCCO2	i	10.3µM*	3.26µM*	10.3µM*	?
CCc1cccc(NC(=O)Cn2c(C(=O)OC)cc3occc32)c1	i	.	.	.	i
CN(Cc1nc2ccccc2c(=O)[nH]1)C(=O)c1cccc(S(=O)(=O)N2CCCCCC2)c1	i	-22.6%	9.3%	-19.2%	i
C=C(C)COc1ccc(-c2nc(N)ncc2-c2ccc(Cl)cc2)c(O)c1	?	-12.6%	?	-11.4%	23.1µM*
CCc1ccc(NC(=O)COC(=O)c2ccccc2OCC(=O)N(C)C)cc1	i	.	.	.	i
Cc1cccc(N2CCN(C(=O)N3CCOCC3)CC2)c1C	20.6µM*	16.4µM*	?	-0.4%	?
Cc1cccc2c(=O)c(-c3ccc4c(c3)OCO4)c(NC(=O)c3ccco3)oc12	i	-1.0%	2.3%	10.3µM*	i
Cc1ccc(/C=N/n2cc(-c3ccccc3)[nH]c2=S)s1	i	18.4µM*	5.6%[9.22 µM]	?	i
Cc1cccc(CN2Cc3cccc4c3[C@H](C=CC4)CC2=O)c1	i	.	.	.	i
COc1cccc(C2=CC(c3cccs3)n3nnnc3N2)c1 (stereo not given)	5.17µM*	5.8µM*	4.11µM*	0.6%	?
COc1cc2c(cc1OC)C(c1ccccc1)N(C(=O)c1cccc(S(C)(=O)=O)c1)CC2 (stereo not given)	i	-13.4%	?	-3.7%	i
O=c1c2sccc2n(Cc2cccc(F)c2)c(=O)n1-c1ccc(F)cc1	i	3.5%	?	4.4%	8.2µM*
c1ccc(Cn2c(CNc3nc4ccccc4n3CCN3CCCCC3)nc3ccccc32)cc1	i	?	?	?	?
CCc1ccccc1NC(=O)CN(C)S(=O)(=O)c1cccc2nsnc12	i	.	.	.	i
N#Cc1ccccc1NC(=O)c1ccc2c(Cl)c3c(nc2c1)CCCC3	i	-1.4%	1.3%	?	8.2µM*
